According to PubChem BioAssay (NCI):
The panel holds about 83,000 compounds, 20% with a hit somewhere; the sample as a whole holds those more often.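 Method: cells in 96-well plates; compound added at one concentration; 48 h incubation; percent growth measured; values under 10 scored active.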 A number with no mark means an inactive call. Calls of active or inactive are those of the source.

Experiments:
Test in all cases: NCI-60 one-dose screen, 48 h (100 = growth as untreated, 0 = no growth, -100 = all killed)
Details in all cases: 10 µM unless noted
SK-MEL-2 melanoma = tested on: SK-MEL-2 melanoma
EKVX NSCLC = tested on: EKVX NSCLC
SN12C renal = tested on: SN12C renal
UO-31 renal = tested on: UO-31 renal
TK-10 renal = tested on: TK-10 renal
ACHN renal = tested on: ACHN renal
A498 renal = tested on: A498 renal
CCRF-CEM leukemia = tested on: CCRF-CEM leukemia
MOLT-4 leukemia = tested on: MOLT-4 leukemia
SR leukemia = tested on: SR leukemia
RPMI-8226 leukemia = tested on: RPMI-8226 leukemia
OVCAR-8 ovarian = tested on: OVCAR-8 ovarian
OVCAR-5 ovarian = tested on: OVCAR-5 ovarian
OVCAR-4 ovarian = tested on: OVCAR-4 ovarian
SK-OV-3 ovarian = tested on: SK-OV-3 ovarian
IGROV1 ovarian = tested on: IGROV1 ovarian
OVCAR-3 ovarian = tested on: OVCAR-3 ovarian
HS 578T breast = tested on: HS 578T breast
NCI/ADR-RES ovarian = tested on: NCI/ADR-RES ovarian
T-47D breast = tested on: T-47D breast

| SMILES | growth (SK-MEL-2 melanoma) | growth (EKVX NSCLC) | growth (SN12C renal) | growth (UO-31 renal) | growth (TK-10 renal) | growth (ACHN renal) | growth (A498 renal) | growth (CCRF-CEM leukemia) | growth (MOLT-4 leukemia) | growth (SR leukemia) | growth (RPMI-8226 leukemia) | growth (OVCAR-8 ovarian) | growth (OVCAR-5 ovarian) | growth (OVCAR-4 ovarian) | growth (SK-OV-3 ovarian) | growth (IGROV1 ovarian) | growth (OVCAR-3 ovarian) | growth (HS 578T breast) | growth (NCI/ADR-RES ovarian) | growth (T-47D breast) |
| --- | --- | --- | --- | --- | --- | --- | --- | --- | --- | --- | --- | --- | --- | --- | --- | --- | --- | --- | --- | --- |
| Cc1cc(C)n(-c2nc(-c3cccs3)c(C#N)c(=O)[nH]2)n1 | 97.2% | 95.5% | 95.8% | 89.1% | 103% | 108% | 93.8% | 103% | 87% | 100% | 105% | 102% | 105% | 91.1% | 90.9% | 108% | 94.7% | 106% | 85.7% | 80.6% |
| Cc1nccc2c3ccc(OCc4cn(-c5ccc(Br)cc5)nn4)cc3n(CC(C)C)c12 | 53% | 59.5% | 61.5% | 38.4% | 41.1% | 61.9% | 53% | 35.1% | 2.93% (active) | -13.9% (active) | -16.2% (active) | 40.7% | 68.2% | 58.8% | 43.4% | 67.4% | 57.8% | 59.4% | 32.1% | 36.9% |
| Cn1cc(-c2ccc3c(c2)ncn3-c2ccc(CC(=O)Nc3cc(C(C)(C)C)on3)cc2)cn1 | 23.4% | 20.5% | 13.1% | 3.88% (active) | -8.53% (active) | 6.24% (active) | -47.1% (active) | 57.7% | 27.4% | 18.8% | 76.8% | 41.4% | 22.8% | 12.3% | 7.18% (active) | -27.7% (active) | 32.4% | -7.52% (active) | 38.7% | 35.5% |
| COc1ccc(-n2cc(-c3ccc(Cl)c(Cl)c3)[nH]c2=O)cc1OC | 97.7% | 93.6% | 102% | 95% | 96.6% | 105% | 79.3% | 3.68% (active) | 144% | 40.1% | 97.6% | 94.6% | 90% | 89.9% | 101% | 102% | 111% | 102% | 105% | 92.1% |
| COC(=O)/C=C/c1cc(OC)c2c(c1)[C@@H](C(=O)OC)[C@H](c1ccc(OC)c(OC)c1)O2 | 31.4% | 38.5% | 45.5% | 45.9% | 64.1% | 44.4% | 22.1% | 18.7% | 22.9% | 26% | 12.6% | 30.8% | 77% | 42.6% | 66.8% | 43.2% | -15.8% (active) | 37.5% | 16.6% | 33.1% |
| CS(=O)(=O)O[C@@H]1C(=O)N(c2cc3c4ccccc4ccc3c3ccccc23)[C@H]1c1ccc(F)cn1 | 14.4% | 47.1% | 40.6% | 46.9% | 81.7% | 52% | 14.6% | 10.4% | 24.3% | 11.4% | 19.8% | 27.4% | 58.3% | 66.5% | 41.7% | 51.7% | -12.7% (active) | 7.01% (active) | 20.2% | 32.5% |
| C=C1C(=O)O[C@H]2[C@H]1CC/C(C=Nc1c(N)cc(C(F)(F)F)cc1Br)=C\CC[C@@]1(C)O[C@@H]21 | -31.6% (active) | 18.1% | -21.8% (active) | -71.5% (active) | -27.3% (active) | -44.6% (active) | 55.2% | 2.83% (active) | -2.99% (active) | -4.04% (active) | -23.4% (active) | -8.6% (active) | 42.8% | 55.3% | 83.1% | -9.71% (active) | -91.9% (active) | 6.58% (active) | 9.14% (active) | -16.3% (active) |
| N#Cc1ccc(N2Cc3cc(Cl)ccc3OC3=C2C(=O)N(Cc2ccc(F)cc2)C3=O)cc1 | -46.5% (active) | 37.4% | -24.9% (active) | -85.7% (active) | -79.4% (active) | -92.9% (active) | 120% | -20% (active) | -34.5% (active) | -33.5% (active) | -21.8% (active) | -26.9% (active) | -1.59% (active) | -25.8% (active) | 102% | -5.53% (active) | -89% (active) | 27% | 10.1% | -70.3% (active) |
| COc1ccc(-c2nnc(N3CCN(C(=O)CN4CCN(c5ccccc5)CC4)CC3)nc2-c2ccc(OC)cc2)cc1 | 38.1% | 13% | 7.79% (active) | 26.9% | 55.3% | 26.1% | 48% | 9.28% (active) | -25.7% (active) | -32.5% (active) | -58.3% (active) | 42% | 78.6% | 24.4% | 74.4% | 34.3% | 33.8% | 55.4% | 42.1% | 16.8% |
| Oc1ccc(CNNc2ccnc3c(O)cccc23)c2cccnc12 | 31.4% | 8.17% (active) | 45.4% | 23.7% | 30.7% | 15.2% | 74.7% | 18.7% | 13.4% | 20.4% | 22.2% | 20.8% | 59.1% | 34.4% | 27.6% | 35.1% | 37.8% | 47.7% | 6.61% (active) | 29.6% |
| O=CN1N=C(c2ccc(F)cc2)CC1c1cccc(Nc2ccnc3cc(C(F)(F)F)ccc23)c1 (stereo not given) | 54.2% | 50.6% | 81% | 44.6% | 62.7% | 54.4% | 49.6% | 44.8% | 23.1% | 20.2% | 24.6% | 41.5% | 95.2% | 41% | 69.1% | 67.9% | 59.8% | 73.5% | 47.4% | 26.4% |
| COc1ccc2oc(=O)cc(-c3nc4ccc(N)cc4[nH]3)c2c1 | 89.5% | 82.2% | 92.4% | 44.9% | 96.5% | 79.9% | 61.5% | 108% | 73.4% | 76.1% | 83.4% | 89.9% | 92.6% | 95.8% | 77.5% | 76.7% | 86.2% | 81.5% | 88% | 51.8% |
| Cc1cnc(SCc2ccc(Cl)cc2)[nH]c1=S | 88.5% | 103% | 103% | 93.9% | 95.1% | 104% | 90.7% | 106% | 106% | 89.7% | 101% | 101% | 97.5% | 92.3% | 108% | 103% | 94.1% | 112% | 103% | 88% |
| O=C1NC(c2ccc(F)cc2)N=C2C(c3ccccc3)=NOC12 (stereo not given) | 108% | 99.8% | 104% | 97.4% | 106% | 107% | 104% | 102% | 116% | 112% | 107% | 106% | 108% | 105% | 106% | 108% | 109% | 106% | 112% | 104% |
| COc1ccc(-c2cs/c(=N\N=C\c3ccc(O)cc3O)n2/N=C/c2ccc(O)cc2O)cc1 | -28.4% (active) | 7.59% (active) | 4.01% (active) | -65% (active) | -31.3% (active) | -34.3% (active) | -6.11% (active) | 2.63% (active) | -35.3% (active) | 6.76% (active) | -25.9% (active) | -17.1% (active) | 10.6% | -7.88% (active) | -30.8% (active) | -17.2% (active) | -63.5% (active) | 24.1% | -12.4% (active) | -36.8% (active) |
